# Screening data from PubChem BioAssay.
# MCF10A rereplic: inducers of DNA re-replication in MCF 10A breast cells; 350,000 tested, 2.9% active; MCF 10A DNA re-replication, Hoechst nuclear intensity, 48 h; Potency, µM (series often up to 46.1 µM), inactives show at the highest dose activity, positive = re-replication, usual class: activators; also: % of control where 0% means no effect; nearly all actives have a fitted effect of over 50% in size
# SW480 rerep: induces DNA re-replication in SW480 colon adenocarcinoma cells; SW480 DNA re-replication, Hoechst DNA content imaging, 48 h; Potency, µM (highest dose often 46.1 µM), inactives show top-dose re-replication activation, actives largely listed as activators; 340,000 tested, 1.8% active; also: % of control where 0% means no effect; nearly all actives have a fitted effect of over 55% in size
#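 First, 250 cells per well were seeded. Next, compound or vehicle (23 nL) was pinned in, plates sat 48 hr at 37 C. Finally Hoechst was added for 40 min before fluorescence scanning.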
# KB-3-1 tox: KB-3-1 parental cell cytotoxicity | KB-3-1 viability, CellTiter-Glo ATP luminescence, 72 h | Potency, µM (top dose mostly 46.1 µM), actives largely listed as cytotoxic | 400,000 tested, 1.4% active | AID 1347075; also: % is scaled to controls: 0 for no effect and ±100 for the full control effect; nearly all actives have a fitted effect of over 60% in size
#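 KB-3-1 cells, DMEM (no phenol red) + 10% FBS; compound by pin transfer, 72 h, 37 °C. Readout: CellTiter-Glo luminescence after 10 min. Data normalized, curve-fitted.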
# RORgamma inh: ROR gamma (mouse) transcription inhibition. P51450. Drosophila S2 Gal4-RORgamma UAS-luciferase reporter, 20 h. AID 2551. 310,000 tested, 5.4% active. Potency, µM (top dose mostly 53.6 µM), for the others: at the top dose activity change, negative = inhibition, actives largely listed as inhibitors; also: % is scaled to controls: 0 for no effect and ±100 for the full control effect; nearly all actives have a fitted effect of over 60% in size
# Target sequence (P51450 whole entry, looked up, the tested form may be a part): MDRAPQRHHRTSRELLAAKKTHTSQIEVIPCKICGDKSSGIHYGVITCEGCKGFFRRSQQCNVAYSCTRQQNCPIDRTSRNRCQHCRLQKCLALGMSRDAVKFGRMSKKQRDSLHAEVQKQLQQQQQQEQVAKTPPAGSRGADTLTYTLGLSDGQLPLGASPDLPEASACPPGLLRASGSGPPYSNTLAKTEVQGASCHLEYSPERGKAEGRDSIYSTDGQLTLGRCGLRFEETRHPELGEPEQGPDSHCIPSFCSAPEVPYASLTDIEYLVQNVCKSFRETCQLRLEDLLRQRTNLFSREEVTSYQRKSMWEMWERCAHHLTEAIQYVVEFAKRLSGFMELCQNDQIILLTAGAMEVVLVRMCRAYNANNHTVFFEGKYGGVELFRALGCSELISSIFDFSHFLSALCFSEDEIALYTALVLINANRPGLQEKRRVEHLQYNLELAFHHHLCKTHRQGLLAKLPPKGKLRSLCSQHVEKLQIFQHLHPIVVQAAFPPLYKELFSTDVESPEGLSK
#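 Schneider cells (Drosophila), stable Gal4 DBD–ROR gamma + UAS-luc; 1 hr cmpd preincubation; Cu2+ induction 700 uM final; 20 hr ambient; luminescence.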
# KB-V1 MDR tox: KB-V1 MDR subline cytotoxicity. KB-V1 MDR cells viability, CellTiter-Glo, 72 h. Potency, µM (series often up to 46.1 µM), most hits filed as cytotoxic. 400,000 tested, 3.4% active. AID 1347076; also: % is scaled to controls: 0 for no effect and ±100 for the full control effect; nearly all actives have a fitted effect of over 60% in size
#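 Readout: CellTiter-Glo luminescence, 10 min after addition. Cells: KB-V1 MDR subline, 72 h at 37 degrees C with compound. Analysis: corrected, normalized data fitted to concentration-effect curves.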
# VP16 counter: inhibits Gal4-VP16 luciferase reporter, ROR gamma counter-screen; Potency, µM (doses to about 53.6 µM), for the others: at the highest dose activity, negative = inhibition, actives largely listed as inhibitors; Drosophila S2 Gal4-VP16 UAS-luciferase, luminescence, 20 h; 310,000 tested, 3.5% active;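 also: Gal4-VP16 expression switched on by copper sulfate through the metallothionein promoter; % is scaled to controls: 0 for no effect and ±100 for the full control effect; nearly all actives have a fitted effect of over 50% in size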
# * = called active by the depositor; i = inactive; ? = inconclusive; · = no result given; [ ] = dose if it differs, or a comment. Hits are enriched below; roughly 10% of the tested compounds scored in any of these assays. Calls follow the shape of the dose curve; as a rule, active = well fitted curve in the direction sought with a large enough effect; inconclusive = small, poorly fitted or top-dose-only effect, or another doubt; inactive = no such curve, though single readings can be large; an effect the other way counts as inactive or inconclusive. Potency is read from the fitted curve at half-maximal effect.
SMILES,MCF10A rereplic,SW480 rerep,KB-3-1 tox,RORgamma inh,KB-V1 MDR tox,VP16 counter
Cc1cccc2c1-c1sc(C(=O)Nc3ccccc3N3CCN(C)CC3)cc1CO2,4.1µM*,?,i,?,?,-13%
Cc1ccc(C)c(C2=NNC(=NCc3ccccc3)SC2)c1,23µM*,?,i,7.9µM*,i,?
CC(C)Cn1c(SCC(=O)Nc2cccc(S(N)(=O)=O)c2)nc2ccccc2c1=O,-2%,6%,i,10µM*,i,-9%
CCCN(CCC)CCNC(=O)c1cc2c(=O)oc3ccc(C)cc3c2s1,·,·,i,·,i,·
CCCCOc1ccc(CC(=O)N(C)O)cc1,·,·,?,·,i,·
Cc1nn(C)c(Oc2cccc(Cl)c2)c1C#N,-2%,1%,i,14%,i,-6%
CCSc1nnc(-c2ccc(S(=O)(=O)NCc3cccs3)cc2)o1,?,-8%,i,31%,21µM*,23%
Cc1ccc2ncccc2c1NC(=S)NC(=O)c1ccccc1,6%,0%,i,8.9µM*,?,25%
COC(=O)c1[nH]c2c(c1C)C(=O)CC(c1ccc(OC)cc1)C2 (stereo not drawn),-1%,-12%,i,9%,i,-13%
Nc1nc(-c2ccc(NC(=O)c3ccco3)cc2)cs1,10%,?,i,10µM*,i,?
S=C(NCc1ccc(Cl)cc1)N1CCN(c2ccccn2)CC1,8%[9.22 µM],?,i,19%,i,-11%
CC(C)C(=O)NC(=S)Nc1c(Cl)ccc2nsnc12,18µM*,-12%,i,13µM*,i,-2%
O=C(N/N=C/c1nn(-c2ccccc2)cc1-c1ccccc1)c1ccncc1,-29%,?,?,1.6µM*,?,3.2µM*
COc1ccc(NC(=O)N(Cc2ccco2)C2CCN(C(C)=O)CC2)c(OC)c1,·,·,i,·,i,·
Cn1cc(-c2nc3cnc(Oc4ccccc4)nc3n(C)c2=O)c2ccccc21,·,·,·,-12%,·,-6%
CCN(CC)C(=O)c1cccc(-c2csc(C(C)(O)c3ccncc3)n2)c1 (stereo not drawn),·,·,i,·,i,·
O=[N+]([O-])c1ccc(Nc2nc(N/N=C\c3ccc4c(c3)OCO4)nc(N3CCCCC3)n2)cc1,10%,1%,i,4.5µM*,i,?
CCc1ccc2c(c1)NC(c1ccc(F)cc1)=NC(c1ccncc1)=N2,·,·,i,·,i,·
COc1ccc([N+](=O)[O-])c2c1CCN2C(=O)CC[C@H](N)C(=O)O,·,·,·,1%,·,-4%
COc1cc(CN2CCCC(C(=O)c3ccc4c5c(cccc35)CC4)C2)cc(OC)c1O (stereo not drawn),21µM*,?,?,?,i,?
CCCCNC(=O)C(CC)Sc1nc2sc(C(=O)OC)c(C)c2c(=O)n1N (stereo not drawn),5%,?,i,-17%,4.6µM*,-10%
O=C1NC(c2ccccc2)=C(c2ccccc2)C1=O,-4%,-6%,i,0%,i,-1%
CC(C)C(C(=O)OCC(=O)c1cccc([N+](=O)[O-])c1)N1C(=O)[C@@H]2[C@H]3CC[C@H](C3)[C@@H]2C1=O (stereo partly drawn),-72%,-20%,i,2%,21µM*,-11%
CNC(=O)/C(C#N)=C/c1c(N(Cc2ccccc2)Cc2ccccc2)nc2ccccn2c1=O,-1%,-7%,i,31%,2.6µM*,-17%
COc1ccc(C(=O)NC(=S)NNC(=O)c2ccco2)cc1,22%,?,?,11µM*,i,?
SMILES,MCF10A rereplic,SW480 rerep,KB-3-1 tox,RORgamma inh,KB-V1 MDR tox,VP16 counter
CC(CCO)Nc1nc2c(c(=O)n(C)c(=O)n2C)n1Cc1ccc(Br)cc1 (stereo not drawn),·,·,i,·,i,·
c1ccc2c(c1)CCN(c1ncnc3c1[nH]c1ccccc13)C2,?,?,i,13µM*,9.2µM*,6.3µM*
CC(C)(C)OC(=O)N1CCC(c2c(C(=O)N3CCN(c4ccccc4F)CC3)cnn2-c2ccccc2Cl)CC1,·,·,i,·,i,·
CCc1c(C)sc(NC(=O)C2CC2c2ccccc2)c1C(N)=O (stereo not drawn),?,17%,i,?,6.5µM*,21%
CSc1ccc(CN(C)C(=O)CNC(=O)CNS(=O)(=O)c2ccc(C)c(C)c2)cc1,4%,-22%,i,0%,i,6%
COc1cc(NC(=O)c2cccs2)c(OC)cc1NC(=O)CCC(=O)Nc1ccc2ncccc2c1,21µM*,?,i,?,i,?
O=C(C1CCCCC1)N1CCCC(c2nc(-c3ccc(F)cc3)no2)C1 (stereo not drawn),26%,-4%,i,?,21µM*,15%
CC(C)C(=O)Nc1cccc(COc2ccc(CN(CCc3ccccc3)C(=O)OC(C)(C)C)cc2)c1,?,?,i,·,?,·
CC(OC(=O)c1ccc(NC(=O)CC#N)cc1)C(=O)NC(c1ccccc1)c1ccccc1 (stereo not drawn),2%,1%,i,·,i,·
O=S(=O)(c1ccc(Br)c2nsnc12)N1CCOCC1,21µM*,?,i,-13%,i,0%
Cc1ccc(/C=N/NC(=O)CSc2nc3ccccc3c(=O)n2-c2ccccc2)s1,-65%,-6%,i,?,i,-25%
CCCCn1c(SCC(=O)N2CCC(C)CC2)nc2ccsc2c1=O,12%,2%,i,18%,1.2µM*,-2%
Cc1ccc(-c2nc3c(c(=O)c4ccccc4n3C)c(=O)n2Cc2ccco2)cc1,2%,18µM*,i,-7%,i,-8%
Oc1ccccc1-c1nnc(COc2ccc(Cl)cc2Cl)o1,0%,-8%,i,2.5µM*,i,4.5µM*
CC(=O)N1CCc2c(sc3c2c(=O)n(-c2ccccc2C)c(=O)n3CC(=O)Nc2ccccc2)C1,·,·,i,·,i,·
CCCN1C(=O)c2[nH]nc(-c3ccccc3O)c2C1c1ccc(OCc2ccccc2)c(OC)c1 (stereo not drawn),·,·,21µM*,·,?,·
CCCc1cc(=O)[nH]c(SCc2cc(=O)oc3cc(C)c(C(C)C)cc23)n1,?,0%,i,1%,21µM*,-6%
O=C(Nc1ccccc1Cl)Nc1ccccc1Cl,-3%,15%,i,-29%,i,-8%
CCCNC(=O)C1(C)CCCN(Cc2ccc(-c3ccccc3)cc2)C1 (stereo not drawn),·,·,i,·,i,·
c1ccc(N2CC3COc4ccccc4C3=N2)cc1 (stereo not drawn),13µM*,15µM*,i,·,i,·
COc1ccc(NC(=O)CN2C(=O)CCn3nc(-c4cccn4C)cc32)cc1Cl,·,·,i,·,i,·
Cc1ccc(S(=O)(=O)N2CCCCC2CCNC(=O)C(=O)NCc2ccccc2)cc1 (stereo not drawn),?,6.5µM*,3.7µM*,·,4.1µM*,·
c1ccc2sc(SSc3nc4ccccc4s3)nc2c1,-2%,-1%,·,13µM*,·,?
Cc1cccc(NC(=S)N(CCN2CCOCC2)Cc2cc3cc4c(cc3[nH]c2=O)OCO4)c1,3%,8%,i,-21%,i,6%
COC(=O)c1ccc(C[n+]2ccccc2)cc1,0%,-1%,i,0.1µM*,i,12%
